In all, about 33,000 sequences were measured (“E-score (-0.5 to 0.5)”: median about -0.0014, highest 2% from about 0.25 on). Shown is part of a subset that was picked to be rich in the highest values.
What follows are sequences tested against T1, Cad1 (UniProt P24813) (assay: PBM E-score (8-mer binding enrichment) (E-score (-0.5 to 0.5)); higher = stronger / more preferred TF binding). Conditions: protein concentration: 100 nM; construct: GST-full length.
T1 sequence: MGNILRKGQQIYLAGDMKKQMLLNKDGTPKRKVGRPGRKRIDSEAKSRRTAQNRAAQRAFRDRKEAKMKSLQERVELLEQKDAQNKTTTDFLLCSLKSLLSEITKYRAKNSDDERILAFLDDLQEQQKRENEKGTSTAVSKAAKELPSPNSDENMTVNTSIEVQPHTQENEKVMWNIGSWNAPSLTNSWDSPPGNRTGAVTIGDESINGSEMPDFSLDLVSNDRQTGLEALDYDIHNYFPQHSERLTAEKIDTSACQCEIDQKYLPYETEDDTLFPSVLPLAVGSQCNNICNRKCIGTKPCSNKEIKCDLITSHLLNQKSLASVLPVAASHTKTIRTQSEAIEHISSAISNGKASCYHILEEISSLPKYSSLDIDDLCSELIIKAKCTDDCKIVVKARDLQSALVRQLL
Outline: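 Yeast transcription factors carrying a GST tag, as full-length proteins or DNA-binding domains, were produced by PURExpress in vitro transcription/translation. About 100-200 nM protein was applied to universal all-10-mer Agilent arrays, double-stranded by primer extension on fresh or once-stripped slides. Bound protein was detected with fluorescent anti-GST, and scans were normalised with masliner. The Universal PBM Analysis Suite gave each ungapped eight-base word, pooled with its reverse complement, an E-score, a modified Wilcoxon-Mann-Whitney statistic.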

Going from GGTAAGCA to CGTAAGCA, the “PBM E-score” value falls from 0.257 to 0.232.

Compared with AATAAGCT, AATAAGAG is lower in “PBM E-score” value: 0.234 for the first, 0.0662 for the second.

Compared with GATAAGCA, AATAAGCA is higher in “PBM E-score” value: 0.154 for the first, 0.343 for the second.

Compared with AATAAGAA, CTCTAGTC is lower in “PBM E-score” value: 0.252 for the first, -0.388 for the second.

Going from AGACTTGA to ATTTTCCC, the “PBM E-score” value rises from -0.0266 to 0.00868.

Going from ATTTCCGG to ATTCCCGA, the “PBM E-score” value falls from 0.264 to -0.241.

Compared with ATTCCCGG, ATTTTCCG is higher in “PBM E-score” value: 0.296 for the first, 0.304 for the second.

First: ATTCCCCG
Second: AATTTCCG
The “PBM E-score” value of the first is lower: -0.0432 for the first, 0.24 for the second.

Going from ATTTCCGC to ATTTCCGA, the “PBM E-score” value falls from 0.123 to 0.0803.

First: GCGGGTCC
Second: AGTTTGGC
The “PBM E-score” value of the first is lower: -0.207 for the first, 0.109 for the second.

Compared with CCCTAAAA, GCTCAGCC is higher in “PBM E-score” value: -0.228 for the first, -0.143 for the second.

First: AGGCAAAC
Second: CACCGTGG
The “PBM E-score” value of the first is lower: -0.106 for the first, -0.018 for the second.

Compared with ACGAATTA, GCTAATGA is lower in “PBM E-score” value: 0.0763 for the first, -0.0534 for the second.

First: ACTAATTA
Second: ACTAATGC
The “PBM E-score” value of the first is higher: 0.377 for the first, 0.275 for the second.

First: ACTAACTA
Second: CCTAATTC
The “PBM E-score” value of the first is higher: 0.00503 for the first, -0.115 for the second.

First: ACTAATGA
Second: ACTAATGG
The “PBM E-score” value of the first is lower: 0.128 for the first, 0.209 for the second.

Compared with ACTAATTG, GCTAATTA is higher in “PBM E-score” value: 0.197 for the first, 0.306 for the second.

First: CCTAATTA
Second: ACTAATTC
The “PBM E-score” value of the first is lower: 0.156 for the first, 0.306 for the second.

First: CGAAAACG
Second: CTTTACCA
The “PBM E-score” value of the first is higher: 0.0757 for the first, 0.00321 for the second.

First: AACTTATT
Second: GTATTAAC
The “PBM E-score” value of the first is higher: 0.142 for the first, -0.0392 for the second.

Compared with AGGATTAT, ATCATAGA is higher in “PBM E-score” value: -0.0734 for the first, 0.146 for the second.

First: AAATACCC
Second: CCCAAGAA
The “PBM E-score” value of the first is higher: 0.136 for the first, 0.0477 for the second.

First: ACTTCCAC
Second: AATGGACT
The “PBM E-score” value of the first is lower: 0.00186 for the first, 0.0697 for the second.

Going from ACTCTCGA to AAGCCATC, the “PBM E-score” value falls from 0.141 to 0.0891.

Going from CAGGGCTC to TAATATAA, the “PBM E-score” value rises from -0.158 to 0.332.

Compared with CAATATAC, TAATAAAA is higher in “PBM E-score” value: 0.0244 for the first, 0.226 for the second.

First: CAATATAA
Second: CAATATAG
The “PBM E-score” value of the first is higher: 0.283 for the first, 0.101 for the second.

First: GAATATAA
Second: AAGAATTC
The “PBM E-score” value of the first is higher: 0.0963 for the first, 0.0649 for the second.

First: CACACTCG
Second: AAGTCCTG
The “PBM E-score” value of the first is higher: 0.0692 for the first, -0.138 for the second.

Going from CTAATCCA to ATAATTTA, the “PBM E-score” value rises from 0.131 to 0.236.

Compared with GTAATTTA, CTAATCTA is lower in “PBM E-score” value: 0.267 for the first, 0.0215 for the second.

Going from ATAATCCA to GTAATCCA, the “PBM E-score” value rises from 0.252 to 0.277.

First: ATAATCCC
Second: CTAATTTA
The “PBM E-score” value of the first is lower: -0.033 for the first, 0.199 for the second.

Going from ATAATCTA to GTAATCTA, the “PBM E-score” value rises from 0.185 to 0.268.

First: GCAATCCA
Second: ATAATCCG
The “PBM E-score” value of the first is lower: 0.0441 for the first, 0.119 for the second.

Compared with GCTTTGCC, CAGGTCTC is higher in “PBM E-score” value: -0.183 for the first, -0.164 for the second.

Going from CGACCATA to AACCCCGC, the “PBM E-score” value falls from -0.0443 to -0.159.

Compared with CGATTGCC, GTAATCAC is higher in “PBM E-score” value: 0.0433 for the first, 0.229 for the second.

First: TTAATCAA
Second: GTAATCAA
The “PBM E-score” value of the first is lower: 0.199 for the first, 0.253 for the second.

Going from CGCTAGAG to AAAGTCGA, the “PBM E-score” value rises from -0.115 to -0.0137.

Going from ATTTGAAA to GTTTGAAA, the “PBM E-score” value falls from 0.251 to 0.113.

Compared with ATTTGCAA, GTTTGCAA is lower in “PBM E-score” value: 0.277 for the first, 0.0869 for the second.

Compared with CTTTGCAA, CTTTGAAA is higher in “PBM E-score” value: 0.0374 for the first, 0.116 for the second.

First: TGTCGCAA
Second: GGCCTCAA
The “PBM E-score” value of the first is lower: -0.137 for the first, -0.0369 for the second.

First: AAAGTCAT
Second: ACCCTCTA
The “PBM E-score” value of the first is higher: 0.074 for the first, -0.192 for the second.

First: CCCCAAGG
Second: GCACCTCA
The “PBM E-score” value of the first is lower: -0.307 for the first, 0.0626 for the second.

First: CGATCGAC
Second: CGATCGAA
The “PBM E-score” value of the first is higher: 0.272 for the first, 0.106 for the second.

Compared with AGATCGAC, CTGGCTAC is lower in “PBM E-score” value: 0.0578 for the first, -0.259 for the second.

First: GATAGACA
Second: CTCCACCA
The “PBM E-score” value of the first is higher: -0.0074 for the first, -0.193 for the second.

Compared with GGACAGAA, GCTCGCTA is lower in “PBM E-score” value: 0.0717 for the first, -0.0118 for the second.

Going from GCTCGCGA to CCTCGCGA, the “PBM E-score” value falls from 0.3 to 0.121.

Going from ACTCGCGG to ACTCGCGC, the “PBM E-score” value rises from 0.0242 to 0.0881.

Going from ACTCGCGA to CGATGAAG, the “PBM E-score” value falls from 0.271 to -0.0787.

Going from AGAGTATC to AATCCACG, the “PBM E-score” value rises from -0.0123 to 0.048.

Going from AGTTTCCG to CCTGGGGC, the “PBM E-score” value falls from 0.105 to -0.343.

Going from ACTGTAGC to CACGTCTG, the “PBM E-score” value rises from -0.136 to 0.134.

First: ACATCGAA
Second: TCCGGGCA
The “PBM E-score” value of the first is higher: 0.169 for the first, 0.00134 for the second.

First: AGCTCGCA
Second: AGCTCGCG
The “PBM E-score” value of the first is lower: 0.0143 for the first, 0.262 for the second.

First: ATCTCGCC
Second: ATCTCGCA
The “PBM E-score” value of the first is lower: -0.0589 for the first, 0.0847 for the second.

Compared with ATCTCGCG, AGCTCGCC is lower in “PBM E-score” value: 0.256 for the first, -0.0374 for the second.

Going from AGCTGACA to GGCTGACC, the “PBM E-score” value falls from 0.192 to -0.121.

First: CGCTGACA
Second: GGCTGACA
The “PBM E-score” value of the first is lower: 0.297 for the first, 0.313 for the second.

Going from GGCTGATA to CGCTGACC, the “PBM E-score” value rises from -0.0873 to 0.117.

First: TGCTGACA
Second: CGCTGACG
The “PBM E-score” value of the first is higher: 0.334 for the first, 0.0393 for the second.

Going from TGCTGAAA to CGCGCAAC, the “PBM E-score” value rises from -0.0176 to 0.2.

Compared with AGGATGGG, AAGTCTAG is lower in “PBM E-score” value: -0.107 for the first, -0.155 for the second.

Compared with AGAAAATC, CGAAAATA is higher in “PBM E-score” value: -0.0518 for the first, 0.163 for the second.

Compared with CGAAAATC, AGAAAAGA is lower in “PBM E-score” value: 0.259 for the first, -0.0414 for the second.

First: CGAAAAGA
Second: GGAAAAGA
The “PBM E-score” value of the first is higher: 0.28 for the first, -0.191 for the second.

First: GTATTGCA
Second: ATAGGCGC
The “PBM E-score” value of the first is lower: -0.0639 for the first, 0.0733 for the second.

Compared with ACGGGCAA, ACCAAAAT is higher in “PBM E-score” value: -0.05 for the first, 0.0849 for the second.

First: ACCAATAC
Second: ACGAATAA
The “PBM E-score” value of the first is lower: -0.106 for the first, -0.0279 for the second.

Compared with ACCAAAAA, ACCAATAG is lower in “PBM E-score” value: 0.278 for the first, -0.201 for the second.

Compared with ACCAAAAC, ACGAATAC is higher in “PBM E-score” value: -0.0311 for the first, 0.132 for the second.

Going from AACAATAT to AACAATAC, the “PBM E-score” value falls from 0.338 to 0.135.

Compared with AACAATAA, ACGAATAT is higher in “PBM E-score” value: 0.211 for the first, 0.268 for the second.

Going from ACCAATAT to ACGGACCT, the “PBM E-score” value falls from 0.306 to -0.0269.

Going from CCAGCGTA to GCTCATGA, the “PBM E-score” value rises from -0.0528 to 0.0686.

First: GCTGCCCC
Second: GCCCCAGA
The “PBM E-score” value of the first is higher: -0.107 for the first, -0.158 for the second.

First: CCTTGGGA
Second: CAGTGGAA
The “PBM E-score” value of the first is higher: -0.00782 for the first, -0.0557 for the second.

First: CGTCCGGA
Second: ACGTTGGG
The “PBM E-score” value of the first is higher: 0.099 for the first, 0.0171 for the second.

First: ACTCGCAT
Second: CGTACACG
The “PBM E-score” value of the first is higher: 0.101 for the first, 0.0454 for the second.

First: ATTACATG
Second: ATTACACC
The “PBM E-score” value of the first is higher: 0.301 for the first, 0.108 for the second.

First: ATTACTCG
Second: TGTACACA
The “PBM E-score” value of the first is lower: 0.221 for the first, 0.256 for the second.

Compared with ATTACTCC, ATTACACG is lower in “PBM E-score” value: 0.0689 for the first, 0.0358 for the second.

First: ATTACTCA
Second: ATTACATC
The “PBM E-score” value of the first is higher: 0.325 for the first, 0.209 for the second.

First: AGTACACA
Second: ATTACACA
The “PBM E-score” value of the first is lower: 0.0961 for the first, 0.284 for the second.

With ATTACAGG the “PBM E-score” value was 0.228.
